# Assay results: PubChem BioAssay (NCATS)
# A number with no mark means an inactive call. Results filed as inconclusive are left out. Active and inactive are the calls of the source. Unless noted, the call rests on the fitted dose curve; in most records, active means well fitted curve in either direction with a large enough effect (not every such curve was filed as active); inconclusive means small, poorly fitted or top-dose-only effect, or another doubt; inactive means flat fitted curve, though single readings scatter.
# Columns and labels:
# [1] = AP1 Signaling Pathway (AID 357); conditions: ME-180 AP-1-bla reporter, EGF-induced, beta-lactamase ratio, 5 h; at 17.2 µM (top of the series) unless noted;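 further: ME-180 reporter cells stimulated with EGF at its EC50 level; on the % scale 0 is the no-effect control and ±100 the full control effect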
# Summary of the method: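 Titration-series screen for positive or negative modulators of EC50 EGF-induced signaling in ME-180 cells carrying an AP-1-driven beta-lactamase reporter. After 5 hours at 37 degrees Celsius, CCF4 460nm/530nm emission ratio gave %Activity; AC50 values derived.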
# [2] = molecular target: Cytochrome P450 1A2 (Homo sapiens) (UniProt P05177); assay: p450-cyp1a2 (AID 410; calls by dose curve;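 further: -100% = full effect of reference inhibitor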)
# Summary of the method: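 Luminescent readout of luciferin formed from Luciferin-ME by human CYP1A2; data normalized against complete inhibition by 57 uM furafylline. Enzyme 20nM, substrate 100uM at Km, 100mM KPO4 buffer, 60 min reaction at room temperature.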
# [3] = NFAT Signaling Pathway (AID 444); conditions: Jurkat NFAT-bla M1, carbachol, beta-lactamase ratio, 5 h; at 17.2 µM (top of the series) unless noted;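 further: carbachol stimulus at about its EC50 of 1 µM final; on the % scale 0 is the no-effect control and ±100 the full control effect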
# Summary of the method: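 Read-out: CCF4 FRET ratio (460 nm/530 nm) after 1 h RT dye loading, used for %activity and AC50 from titration series. Cells: Jurkat NFAT-β-lactamase/M1 line, treated with compound plus 1 uM carbachol for 5 h, 37 °C.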
# [4] = Stat Signaling Pathway (AID 446);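 further: ME-180 cervical cancer cells given 40 pM IL-6 alongside compound; SIE-controlled beta-lactamase reporter measured as 460/530 nm FRET emission ratio; on the % scale 0 is the no-effect control and ±100 the full control effect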
# Summary of the method: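 Screening format detects activators and inhibitors alike: ME-180 SIE-bla cells stimulated at 40 pM IL-6 for 5 hrs with compound, then dual-emission beta-lactamase read at 405 nm excitation.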
# [5] = molecular target: Mitogen-activated protein kinase 10 (Mus musculus) (UniProt Q61831); assay: JNK3 AlphaScreen Assay (AID 530);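 further: kinase came from lysate of stimulated human HepG2 cells; signal reports phosphorylation of biotinylated GST-cJun 1-79 at Ser73 with 10 µM ATP; on the % scale 0 is the no-effect control and ±100 the full control effect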
# Summary of the method: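 Compound titrations were preincubated 15 minutes at room temperature with substrate, antibody and pre-activated JNK3-containing HepG2 lysate. Reactions were started with 10 uM ATP and stopped with EDTA-containing bead buffer for AlphaScreen detection.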
# [6] = molecular target: 3',5'-cyclic-AMP phosphodiesterase 4B (Homo sapiens) (UniProt Q07343); assay: qHTS Assay for Inhibitors of PDE-IV (AID 607; active means well fitted activation curve with a large enough effect in the main read-out, with a control signal flat, not every such curve was filed as active; further: % of control where 0% means no effect)
# Summary of the method: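 The readout is membrane depolarisation from a cAMP-sensing CNG channel, detected with a potential dye at ex 535/em 590. Cells were HEK293-derived (endogenous PDE-IV) at 1000 cells/well, titrated up to 22.9 uM final.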
# [7] = molecular target: Cytochrome P450 2C9 (Homo sapiens) (UniProt P11712); assay: qHTS Assay for Inhibitors and Substrates of Cytochrome P450 2C9 (AID 883; active means well fitted curve in the direction sought with a large enough effect; an effect the other way counts as inactive or inconclusive; further: on the % scale 0 is the no-effect control and ±100 the full control effect; nearly all actives have a fitted effect of over 60% in size)
# Summary of the method: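 Luminescent read-out of deoxyluciferin hydroxylation, normalized to 57uM sulphaphenazole (AC100). Reaction: 10nM enzyme, 100uM Luciferin-H (equal to KM), 25mM KPO4, 10 min compound preincubation, then 60 min with NADPH regeneration, both at 37C.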
# [8] = molecular target: Cytochrome P450 3A4 (Homo sapiens) (UniProt P08684); assay: qHTS Assay for Activators of Cytochrome P450 3A4 (AID 885; active means well fitted curve in the direction sought with a large enough effect; an effect the other way counts as inactive or inconclusive; further: nearly all actives have a fitted effect of over 65% in size)
# Summary of the method: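 Steps: enzyme/substrate mix dispensed; compound added, 10 min RT; NADPH regeneration solution added, 60 min RT; luciferin detection buffer stops reaction; 20 min later luminescence measured.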
# [9] = molecular target: Cytochrome P450 2D6 (Homo sapiens) (UniProt P10635); assay: qHTS Assay for Inhibitors and Substrates of Cytochrome P450 2D6 (AID 891; active means well fitted curve in the direction sought with a large enough effect; an effect the other way counts as inactive or inconclusive; further: potency means the concentration at half of the fitted maximal effect; nearly all actives have a fitted effect of over 60% in size)
# Summary of the method: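 Human CYP2D6 (5 nM) with 30 uM Luciferin-ME EGE (at Km) in 100 mM KPO4, compound preincubated 10 min, then NADPH regeneration system for 60 min at room temperature. Luciferin read by luminescence; normalized to 1.43 uM quinidine.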
# [10] = qHTS Assay for Identification of Small Molecule Antagonists for NFkB Signaling Pathway (AID 895; active means well fitted inhibition curve with a large enough effect in the signal ratio, with a control signal flat, not every such curve was filed as active; the % refers to the signal ratio; further: on the % scale 0 is the no-effect control and ±100 the full control effect)
# Summary of the method: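 Beta-lactamase reporter read-out (460 and 530 nm emission ratio, 405 nm excitation, 2 hrs substrate loading RT) after 5 hr stimulation with 10 pM TNF alpha in compound-treated NFkB-bla ME-180 cells in low-serum medium.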
# [11] = qHTS Assay for Identification of Small Molecule Agonists for Thrombopoietin (TPO) Signaling Pathway (AID 917; active means well fitted curve in the direction sought with a large enough effect; an effect the other way counts as inactive or inconclusive; further: on the % scale 0 is the no-effect control and ±100 the full control effect)
# Summary of the method: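 Murine Ba/F3 cells stably expressing human TPO receptor and a Glycoprotein IIb promoter–luciferase reporter were IL-3-starved overnight, then treated with compounds plus TPO (26 pM final, its EC50) for 24 hrs at 37 C; luminescence was read.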
# [12] = molecular target: Muscarinic acetylcholine receptor M1 (Rattus norvegicus) (UniProt P08482); assay: qHTS Assay for Antagonists of Acetylcholine Muscarinic M1 Receptor: Kinetic Measurement of Intracellular Calcium Response (AID 943; active means well fitted curve in the direction sought with a large enough effect; an effect the other way counts as inactive or inconclusive;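 further: Fluo-4 calcium signal as peak divided by basal fluorescence over 4 min; nearly all actives have a fitted effect of over 75% in size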)
# Summary of the method: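 Rat M1-CHO cells, 2000/well, overnight → Fluo-4 no-wash dye with probenecid, 1 h 37C → compound 10 min, room temp → basal read 6 s → carbachol EC80 (100 nM) → 4 min kinetic read; peak/basal.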
# [13] = molecular target: Pyruvate kinase PKM (Homo sapiens) (UniProt P14618); assay: qHTS Assay for Activators of Human Muscle Pyruvate Kinase (AID 954; active means well fitted curve in the direction sought with a large enough effect, not every such curve was filed as active;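 further: 0% = uninhibited enzyme and -100% = no enzyme or full thiadiazolimine inhibition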)
# Summary of the method: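 Reaction: 0.1 nM purified PKM2 with 0.5 mM phosphoenolpyruvate and 0.1 mM ADP, room temperature, 1 h. Readout: luciferase-based ATP luminescence after stop reagent. Activators judged against a 0.3 nM enzyme column.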
# [14] = molecular target: Alpha-galactosidase (Coffea arabica) (UniProt Q42656); assay: Counterscreen for Glucocerebrosidase Inhibitors: qHTS Assay for Coffee Bean alpha-Galactosidase at pH 4.5 (AID 957; active means well fitted curve in the direction sought with a large enough effect; an effect the other way counts as inactive or inconclusive;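 further: plate controls were enzyme alone for no effect and no enzyme for full effect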)
# Summary of the method: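 Coffee bean alpha-galactosidase 2 nM, substrate 4-MU-alpha-Gal 80 uM, pH 4.5 citrate/Tween-20, 20 min RT. Cpd titration 0.7 nM–77 uM. Stop pH 10, fluorescence 365/440 nm; Hill-equation AC50.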
# [15] = molecular target: Alpha-galactosidase A (Homo sapiens) (UniProt P06280); assay: Counterscreen for Glucocerebrosidase Inhibitors: qHTS Assay for Human alpha-Galactosidase at pH 4.5 (AID 992; active means well fitted curve in the direction sought with a large enough effect; an effect the other way counts as inactive or inconclusive; further: 0% is about no effect)
# Summary of the method: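 Concentration-response curves (0.7 nM to 77 uM final) were modeled with the Hill equation to give AC50. Reactions: 2 nM enzyme, 80 uM fluorogenic alpha-galactoside, pH 4.5 citric acid buffer, 20 min, room temperature.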
# [16] = molecular target: alpha-glucosidase (Oryza sativa, rice) (UniProt Q653V4); assay: Counterscreen for Glucocerebrosidase Inhibitors: qHTS Assay for Rice alpha-Glucosidase at pH 5.0 (AID 997; active means well fitted curve in the direction sought with a large enough effect; an effect the other way counts as inactive or inconclusive;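 further: 0% = full activity with enzyme and -100% = basal without enzyme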)
# Summary of the method: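 Rice alpha-glucosidase (4 nM final) with 400 uM 4-methylumbelliferyl-alpha-D-glucopyranoside in citrate buffer pH 5.0, 20 min at room temperature, stopped at pH 10; fluorescence 365/440 nm, compounds 0.7 nM–77 uM, AC50 from Hill fits.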
# [17] = molecular target: Alpha-galactosidase (Coffea arabica) (UniProt Q42656); assay: Counterscreen for Glucocerebrosidase Inhibitors: qHTS Assay for Coffee Bean alpha-Galactosidase at pH 5.9 (AID 998; active means well fitted curve in the direction sought with a large enough effect; an effect the other way counts as inactive or inconclusive;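 further: plate controls were uninhibited enzyme for no effect and no-enzyme basal signal for full effect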)
# Summary of the method: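 Compounds were titrated from 0.7 nM to 77 uM against green coffee bean alpha-galactosidase (2 nM) using 80 uM fluorogenic 4-methylumbelliferyl substrate. After 20 min at room temperature, reactions were stopped at pH 10 and read by fluorescence.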
# [18] = molecular target: Glucocorticoid receptor (Homo sapiens) (UniProt P04150); assay: GR-GFP Redistribution (AID 450;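 active means compounds whose dose series gives a full or clear partial fitted curve of increased nuclear translocation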; further: potency means the concentration at half of the fitted maximal effect); conditions: U2OS GR-GFP nuclear translocation, laser cytometry, 2 h
# Sequence of Glucocorticoid receptor (Homo sapiens) (P04150 whole entry, looked up): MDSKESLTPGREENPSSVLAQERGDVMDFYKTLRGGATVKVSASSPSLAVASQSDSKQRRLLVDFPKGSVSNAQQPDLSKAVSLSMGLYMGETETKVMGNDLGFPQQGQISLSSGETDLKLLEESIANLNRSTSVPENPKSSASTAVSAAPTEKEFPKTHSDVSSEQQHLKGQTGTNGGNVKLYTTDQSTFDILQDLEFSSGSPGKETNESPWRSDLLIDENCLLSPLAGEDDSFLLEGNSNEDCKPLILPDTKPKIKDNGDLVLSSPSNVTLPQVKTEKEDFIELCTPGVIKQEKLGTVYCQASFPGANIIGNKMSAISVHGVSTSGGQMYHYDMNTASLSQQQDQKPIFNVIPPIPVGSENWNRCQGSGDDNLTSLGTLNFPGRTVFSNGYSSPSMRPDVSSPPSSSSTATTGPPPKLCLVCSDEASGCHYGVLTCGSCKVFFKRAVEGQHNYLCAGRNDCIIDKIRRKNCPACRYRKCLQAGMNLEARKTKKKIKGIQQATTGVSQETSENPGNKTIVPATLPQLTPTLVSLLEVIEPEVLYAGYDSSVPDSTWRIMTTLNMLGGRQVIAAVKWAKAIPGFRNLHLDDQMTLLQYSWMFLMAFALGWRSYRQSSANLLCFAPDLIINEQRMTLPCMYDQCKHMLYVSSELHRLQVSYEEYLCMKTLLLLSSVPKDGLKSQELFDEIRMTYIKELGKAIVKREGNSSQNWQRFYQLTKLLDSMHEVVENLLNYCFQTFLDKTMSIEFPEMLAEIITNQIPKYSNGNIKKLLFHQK
# Sequence of Alpha-galactosidase (Coffea arabica) (Q42656 whole entry, looked up): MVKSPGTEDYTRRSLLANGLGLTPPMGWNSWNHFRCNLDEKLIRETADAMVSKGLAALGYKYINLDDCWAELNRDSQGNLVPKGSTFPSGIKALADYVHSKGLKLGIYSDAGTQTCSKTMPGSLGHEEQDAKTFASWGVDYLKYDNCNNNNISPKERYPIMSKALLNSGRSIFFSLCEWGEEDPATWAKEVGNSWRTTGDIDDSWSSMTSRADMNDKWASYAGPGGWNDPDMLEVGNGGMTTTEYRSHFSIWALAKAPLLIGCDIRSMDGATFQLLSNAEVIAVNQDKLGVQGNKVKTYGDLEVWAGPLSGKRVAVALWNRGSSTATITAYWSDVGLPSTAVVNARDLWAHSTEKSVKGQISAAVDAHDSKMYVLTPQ
# Sequence of Cytochrome P450 2D6 (Homo sapiens) (P10635 whole entry, looked up): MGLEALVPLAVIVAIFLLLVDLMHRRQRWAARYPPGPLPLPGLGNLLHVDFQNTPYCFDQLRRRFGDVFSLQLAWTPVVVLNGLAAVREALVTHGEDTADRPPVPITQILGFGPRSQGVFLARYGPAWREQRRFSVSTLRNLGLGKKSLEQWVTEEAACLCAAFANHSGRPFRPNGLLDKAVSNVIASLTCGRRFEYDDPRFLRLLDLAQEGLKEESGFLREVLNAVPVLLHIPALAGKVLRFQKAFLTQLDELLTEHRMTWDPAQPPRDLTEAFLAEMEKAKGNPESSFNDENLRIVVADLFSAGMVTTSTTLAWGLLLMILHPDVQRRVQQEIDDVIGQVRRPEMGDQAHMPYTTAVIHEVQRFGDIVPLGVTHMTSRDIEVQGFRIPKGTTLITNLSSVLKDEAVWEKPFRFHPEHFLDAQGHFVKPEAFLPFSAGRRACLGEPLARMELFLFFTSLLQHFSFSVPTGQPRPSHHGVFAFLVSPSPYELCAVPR
# Sequence of Alpha-galactosidase A (Homo sapiens) (P06280 whole entry, looked up): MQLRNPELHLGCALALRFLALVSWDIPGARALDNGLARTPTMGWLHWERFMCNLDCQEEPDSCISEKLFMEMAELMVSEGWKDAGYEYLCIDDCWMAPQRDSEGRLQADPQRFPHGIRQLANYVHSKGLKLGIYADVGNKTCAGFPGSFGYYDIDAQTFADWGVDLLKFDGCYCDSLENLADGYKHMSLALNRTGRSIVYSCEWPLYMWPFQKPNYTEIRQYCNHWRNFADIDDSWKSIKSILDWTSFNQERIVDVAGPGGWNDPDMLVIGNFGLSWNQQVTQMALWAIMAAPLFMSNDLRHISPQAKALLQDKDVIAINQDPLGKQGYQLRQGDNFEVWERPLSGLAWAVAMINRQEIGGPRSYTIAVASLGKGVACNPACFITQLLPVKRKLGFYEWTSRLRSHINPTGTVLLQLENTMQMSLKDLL
# Sequence of Cytochrome P450 3A4 (Homo sapiens) (P08684 whole entry, looked up): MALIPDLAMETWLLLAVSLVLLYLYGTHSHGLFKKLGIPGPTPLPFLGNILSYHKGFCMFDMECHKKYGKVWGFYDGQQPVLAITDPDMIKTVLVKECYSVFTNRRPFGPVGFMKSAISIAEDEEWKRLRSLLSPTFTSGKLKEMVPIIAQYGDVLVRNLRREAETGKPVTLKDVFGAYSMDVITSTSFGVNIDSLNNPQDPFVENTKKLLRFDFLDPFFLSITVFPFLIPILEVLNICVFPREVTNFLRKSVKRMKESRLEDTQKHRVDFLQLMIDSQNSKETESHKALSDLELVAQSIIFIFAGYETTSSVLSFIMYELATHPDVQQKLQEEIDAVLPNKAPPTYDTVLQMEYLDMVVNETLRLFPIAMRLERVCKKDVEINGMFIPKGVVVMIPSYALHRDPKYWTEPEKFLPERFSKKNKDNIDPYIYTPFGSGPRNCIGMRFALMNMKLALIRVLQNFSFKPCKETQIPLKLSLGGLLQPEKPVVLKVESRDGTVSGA
# Sequence of Pyruvate kinase PKM (Homo sapiens) (P14618 whole entry, looked up): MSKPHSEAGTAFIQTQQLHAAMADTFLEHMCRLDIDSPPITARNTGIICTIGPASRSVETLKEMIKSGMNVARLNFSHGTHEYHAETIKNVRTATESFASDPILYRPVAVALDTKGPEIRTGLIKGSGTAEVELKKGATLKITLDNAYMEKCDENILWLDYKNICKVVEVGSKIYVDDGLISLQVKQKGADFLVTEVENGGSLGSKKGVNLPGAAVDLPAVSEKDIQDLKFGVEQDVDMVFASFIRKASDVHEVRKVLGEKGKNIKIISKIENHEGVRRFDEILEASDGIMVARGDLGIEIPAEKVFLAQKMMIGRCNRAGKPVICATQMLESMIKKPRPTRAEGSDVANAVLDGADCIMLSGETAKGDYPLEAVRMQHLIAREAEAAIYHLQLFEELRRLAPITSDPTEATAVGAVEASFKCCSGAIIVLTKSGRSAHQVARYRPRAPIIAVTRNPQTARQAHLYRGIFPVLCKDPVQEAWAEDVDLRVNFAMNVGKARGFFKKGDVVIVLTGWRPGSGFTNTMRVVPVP
# Sequence of Cytochrome P450 1A2 (Homo sapiens) (P05177 whole entry, looked up): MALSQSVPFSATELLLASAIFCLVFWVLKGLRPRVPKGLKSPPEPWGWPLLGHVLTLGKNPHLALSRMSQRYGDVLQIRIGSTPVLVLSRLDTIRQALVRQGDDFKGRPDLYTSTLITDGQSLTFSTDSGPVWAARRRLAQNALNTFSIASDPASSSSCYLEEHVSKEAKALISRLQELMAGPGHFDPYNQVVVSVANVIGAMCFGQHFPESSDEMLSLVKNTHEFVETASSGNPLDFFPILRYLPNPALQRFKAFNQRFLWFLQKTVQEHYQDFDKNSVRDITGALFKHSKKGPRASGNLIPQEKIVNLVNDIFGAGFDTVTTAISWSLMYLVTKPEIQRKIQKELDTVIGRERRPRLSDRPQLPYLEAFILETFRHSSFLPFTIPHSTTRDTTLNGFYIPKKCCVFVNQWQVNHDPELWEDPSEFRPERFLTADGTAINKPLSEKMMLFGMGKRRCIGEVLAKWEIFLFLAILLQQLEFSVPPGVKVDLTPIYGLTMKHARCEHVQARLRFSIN
# Sequence of 3',5'-cyclic-AMP phosphodiesterase 4B (Homo sapiens) (Q07343 whole entry, looked up): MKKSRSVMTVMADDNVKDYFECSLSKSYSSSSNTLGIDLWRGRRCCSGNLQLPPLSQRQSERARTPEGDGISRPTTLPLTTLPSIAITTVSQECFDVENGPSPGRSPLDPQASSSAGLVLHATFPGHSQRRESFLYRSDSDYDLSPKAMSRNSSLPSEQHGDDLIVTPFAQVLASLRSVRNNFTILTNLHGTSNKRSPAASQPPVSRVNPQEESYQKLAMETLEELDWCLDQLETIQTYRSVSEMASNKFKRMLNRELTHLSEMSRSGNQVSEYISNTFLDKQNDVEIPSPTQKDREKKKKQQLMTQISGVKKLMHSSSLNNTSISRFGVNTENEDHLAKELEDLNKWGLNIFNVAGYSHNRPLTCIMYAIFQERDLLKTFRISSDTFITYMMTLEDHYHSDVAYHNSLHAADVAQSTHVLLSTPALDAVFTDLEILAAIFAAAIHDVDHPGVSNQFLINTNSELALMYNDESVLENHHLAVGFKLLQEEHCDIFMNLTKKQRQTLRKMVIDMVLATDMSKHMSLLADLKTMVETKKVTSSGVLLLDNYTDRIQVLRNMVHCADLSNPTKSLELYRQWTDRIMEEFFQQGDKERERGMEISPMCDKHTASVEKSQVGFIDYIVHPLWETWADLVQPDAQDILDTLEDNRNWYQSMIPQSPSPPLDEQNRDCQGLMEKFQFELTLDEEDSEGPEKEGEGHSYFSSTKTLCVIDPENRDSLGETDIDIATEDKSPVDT
# Sequence of Muscarinic acetylcholine receptor M1 (Rattus norvegicus) (P08482 whole entry, looked up): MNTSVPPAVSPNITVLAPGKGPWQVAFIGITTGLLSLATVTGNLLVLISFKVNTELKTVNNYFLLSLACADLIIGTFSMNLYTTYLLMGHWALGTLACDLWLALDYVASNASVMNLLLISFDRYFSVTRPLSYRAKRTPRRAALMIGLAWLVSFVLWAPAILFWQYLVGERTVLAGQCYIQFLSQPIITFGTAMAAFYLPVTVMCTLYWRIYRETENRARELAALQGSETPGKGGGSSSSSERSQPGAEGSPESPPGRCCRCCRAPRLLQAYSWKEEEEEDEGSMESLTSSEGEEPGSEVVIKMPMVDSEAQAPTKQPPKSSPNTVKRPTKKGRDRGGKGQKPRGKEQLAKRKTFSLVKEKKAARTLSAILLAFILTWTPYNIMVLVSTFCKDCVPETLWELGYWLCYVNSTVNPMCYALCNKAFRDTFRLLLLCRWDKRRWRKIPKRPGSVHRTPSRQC
structure (smiles),measurement,setting,value
CCN(CC)C(=O)N[C@H]1C[C@H]2c3cccc4[nH]cc(c34)C[C@@H]2N(C)C1,"activity change, negative = inhibition",[1],9.81% [at 38 µM]
same,Potency,[2],inactive
same,"activity change, negative = inhibition",[3],3.16% [at 38 µM]
same,outcome,[4],inactive
same,outcome,[5],inactive
same,outcome,[6],inactive
same,Potency,[7],inactive
same,Potency,[8],inactive
same,Potency,[9],0.0398 µM (active)
same,Potency,[10],inactive
same,outcome,[11],inactive
same,Potency,[12],inactive
same,outcome,[13],inactive
same,outcome,[14],inactive
same,outcome,[15],inactive
same,outcome,[16],inactive
same,outcome,[17],inactive
CC(C)Cc1[nH]c(=O)c(C#N)c2c1CCC2,"activity change, negative = inhibition",[1],8.3%
same,"activity change, negative = inhibition",[3],18.5%
same,outcome,[4],inactive
same,Potency,[18],> 20.6 µM
O=P(c1ccccc1)(c1ccccc1)N1CCCCC1,"activity change, negative = inhibition",[1],-9.35%
same,"activity change, negative = inhibition",[3],-3.91%
same,outcome,[4],inactive
same,Potency,[18],> 20.6 µM
CCOCCN1CCC(OC(C)=O)C(C)C1 (centres undefined),"activity change, negative = inhibition",[1],-2.51%
same,"activity change, negative = inhibition",[3],-5.87%
same,outcome,[4],inactive
same,Potency,[18],> 20.6 µM
C=CCOC(=O)C1=C(C)OC(N)=C(C#N)[C@@]12C(=O)N(CC(N)=O)c1ccccc12,"activity change, negative = inhibition",[1],6.24%
same,"activity change, negative = inhibition",[3],-10.1%
same,outcome,[4],inactive
same,Potency,[18],> 20.6 µM
c1ccc(Cn2ccnc2)cc1,"activity change, negative = inhibition",[1],3.97%
same,"activity change, negative = inhibition",[3],-0.8%
same,outcome,[4],inactive
same,Potency,[18],> 20.6 µM
O=C1NC(=O)C(C/C=C/c2ccccc2)C(=O)N1,"activity change, negative = inhibition",[1],9.27%
same,"activity change, negative = inhibition",[3],-11.1%
same,outcome,[4],inactive
same,Potency,[18],> 20.6 µM
CN1CCc2c(c(N3CCCCC3)nc3n[nH]c(N)c23)C1,"activity change, negative = inhibition",[1],-3.37%
same,"activity change, negative = inhibition",[3],-4.59%
same,outcome,[4],inactive
same,Potency,[18],> 20.6 µM
CCN(CC)c1ccc(N=Cc2c(O)n(-c3ccccc3C)c(=O)[nH]c2=O)cc1,"activity change, negative = inhibition",[1],-21.6%
same,"activity change, negative = inhibition",[3],-29.8%
same,outcome,[4],inactive
same,Potency,[18],> 20.6 µM
Nc1ncc(P(=S)(N2CCOCC2)N2CCOCC2)s1,"activity change, negative = inhibition",[1],10.9%
same,"activity change, negative = inhibition",[3],4.78%
same,outcome,[4],inactive
same,Potency,[18],> 20.6 µM
O=c1[nH]c(=O)n(Cc2ccco2)c(O)c1C=NCCN1CCOCC1,"activity change, negative = inhibition",[1],12.8%
same,"activity change, negative = inhibition",[3],-0.917%
same,outcome,[4],inactive
same,Potency,[18],> 20.6 µM
CC(=O)OC1N=C(c2ccccc2)c2ccccc2NC1=O (centres undefined),"activity change, negative = inhibition",[1],-8.32%
same,"activity change, negative = inhibition",[3],11.5%
same,outcome,[4],inactive
same,Potency,[18],> 20.6 µM
Cc1ccc(C)c(C2(O)CC(C)N(C)CC2C)c1 (centres undefined),"activity change, negative = inhibition",[1],22.9%
same,"activity change, negative = inhibition",[3],9.11%
same,outcome,[4],inactive
same,Potency,[18],> 20.6 µM
Cc1ccc(-n2c(O)c(C=NCCN3CCOCC3)c(=O)[nH]c2=O)cc1,"activity change, negative = inhibition",[1],6.04%
same,"activity change, negative = inhibition",[3],13.7%
same,outcome,[4],inactive
same,Potency,[18],> 20.6 µM
